Mtb RmlCD inh – blocks M. tuberculosis RmlC and RmlD coupled enzymes | RmlC+RmlD coupled enzyme assay, percent inhibition; primary screen in compound mixtures | inhibition, % at 3.6 µM | 160,000 compounds, 0.03% hits | P9WH09+P9WH11 | AID 1533; in the data active means inhibition mostly above about 34%, no sharp cut-off
VHR inh abs – DUSP3 (human) phosphatase inhibition. AID 1654. 290,000 compounds, 0.52% hits. recombinant VHR phosphatase, pNPP absorbance. P51452. inhibition, % at 13.3 µM; in the data active means inhibition above about 50%
Target sequence (P51452 whole entry, looked up): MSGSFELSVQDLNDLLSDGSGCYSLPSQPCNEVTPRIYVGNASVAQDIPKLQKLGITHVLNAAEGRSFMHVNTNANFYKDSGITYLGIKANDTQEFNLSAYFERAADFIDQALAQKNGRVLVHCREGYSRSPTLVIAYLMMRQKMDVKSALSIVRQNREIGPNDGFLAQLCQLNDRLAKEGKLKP
Starred values were filed as active, the others as inactive; · = no result given. Compounds with a hit are over-represented: about 0.54% of the library has one in this group of screens.

SMILES	Mtb RmlCD inh	VHR inh abs
c1ccc(-c2csc(Nc3ncccn3)n2)cc1	19.5	55.4*
CC1=C(C(=O)Nc2ccc(CC(=O)NCc3ccccc3C)cc2)SCCO1	·	23.2
CC(=O)N1c2ccc(S(=O)(=O)N3CCCCC3)cc2CC1C(=O)NCc1ccccc1C (stereo not drawn)	·	52.1*
CCC(NC(=O)NC1=NCCS1)(C(F)(F)F)C(F)(F)F	-2.9	57.4*
O=c1[nH]c(CN2CCN(C/C=C/c3ccccc3)CC2)nc2cc(Cl)ccc12	-7.9	54.3*
CCOc1ccc(CCNC(=O)C2CCCN(S(C)(=O)=O)C2)cc1OCC (stereo not drawn)	·	44.0
Cc1ccc(NC(=O)NNS(=O)(=O)c2ccc(Br)cc2)cc1	7.8	8.8
COc1ccccc1N(CC(=O)N1CCCC1)S(=O)(=O)c1ccc(C)cc1	·	2.2
Cc1nc(N2CCN(C(=O)c3ccco3)CC2)c2oc3ccccc3c2n1	·	29.2
CS(=O)(=O)N1CCC(Oc2cccc(C(=O)NCCCC3CCCC3)c2)CC1	·	-11.3
O=C(NCCCN1CCCCC1)c1ccc(CS(=O)c2ccc(Cl)cc2)o1 (stereo not drawn)	·	73.4
Cc1cc(OCC(=O)NCc2ccccn2)c2c(C)cc(=O)oc2c1	·	16.6
CCOC(=O)N1CCN(S(=O)(=O)N2CCCC(C(=O)NCCc3ccc(OCC)c(OCC)c3)C2)CC1 (stereo not drawn)	·	56.8*
Cc1cc(C)c(NC(=O)COc2ccccc2C(=O)Nc2ccc3c(c2)oc2ccccc23)c(C)c1	98.7*	-2.5
O=C(CCCCn1c(=O)c2ccccc2n(Cc2ccccc2F)c1=O)NC1CCN(Cc2ccccc2)CC1	-5.8	2.7
C/C(=N\NC(=O)c1cccnc1)c1ccc(OC2OCCOC2Oc2ccc(/C(C)=N/NC(=O)c3cccnc3)cc2)cc1 (stereo not drawn)	-4.0	22.2
Fc1ccc(-n2c(-c3ccc4ccccc4n3)n[nH]c2=S)cc1	-10.2	26.1
CN1CCCN(C(=O)c2ccc(Br)cc2)CC1	·	34.8
O=c1/c(=C\c2cccnc2)sc2nc3ccccc3n12	·	3.5
CC1CCN(S(=O)(=O)c2ccc3c(c2)c(=O)c(C(=O)N2CCCCC2)cn3C)CC1	-1.6	0.8
Cc1ccc(NC(=O)Cn2c(=O)c3cccn3c3ccccc32)c(Cl)c1	·	45.8
CCCCn1c(-c2cccs2)nc2nc3ccccc3nc21	·	13.2
C=CCn1c(CNC(=O)c2ccccc2F)nnc1SCc1nc2ccccc2c(=O)[nH]1	-5.3	51.9*
CC1CCN(CCCNC(=O)C2CCC(CNS(=O)(=O)c3cccc4nsnc34)CC2)CC1 (stereo not drawn)	·	51.3*
COc1ccccc1N1CCN(C2CCCN(C(=O)CCC(=O)N(C)C)C2)CC1 (stereo not drawn)	·	72.3
SMILES	Mtb RmlCD inh	VHR inh abs
COc1ccc(C(=O)N/C(=C\c2cn(S(=O)(=O)N(C)C)c3ccccc23)C(=O)NCCN2CCOCC2)cc1OC	·	-3.6
Cc1ccc(-c2ccc(/C=C(\C#N)C(=O)Nc3cc(C)nn3-c3ccccc3)o2)cc1	5.5	-11.5
COc1ccccc1N1CCN(C2CCCN(C(=O)C3=NN(C)C(=O)CC3)C2)CC1 (stereo not drawn)	·	52.1*
COc1ccc(-c2cc3nc4n(c(=O)c3s2)CCC4)cc1	76.6*	9.9
Cc1ccc2nc(NC(=O)c3ccccn3)sc2c1	·	51.9*
Cc1ccc(S(=O)(=O)NC(=O)Nc2ccc(N(C)C)cc2)cc1	·	52.2*
Cc1[nH]c2ccccc2c1C(=O)COC(=O)c1ccc2c(=O)n3c(nc2c1)CCC3	·	29.8
CCOc1ccc(N2CC(C(=O)NC3CCSC3=O)CC2=O)cc1 (stereo not drawn)	·	2.2
COc1ccc(NC(=S)N(CCC(C)C)C2CCN(C(C)C)CC2)cc1	·	-3.3
Cc1cc2ncc(C(=O)Nc3ccccc3)c(C)n2n1	-7.0	-23.4
COc1cc(/C=C/C(=O)OCC(=O)Nc2ccc3c(c2)OCCO3)ccc1OCC#N	-0.7	-4.8
Cc1[nH]c2ccc(C(=O)NCCN3CCCCCC3)cc2c1C	·	-13.4
COc1cccc(C2C([N+](=O)[O-])=C(N)Oc3c2c(=O)oc2ccccc32)c1 (stereo not drawn)	12.4	51.6*
CCOc1ccccc1C(=O)Nc1cc2c(cc1N1CCCC1)n(CC)c(=O)n2CC	·	30.9
Cc1ccnc(NC2c3ccccc3C(=O)N2Cc2ccccc2Cl)c1 (stereo not drawn)	·	7.8
CCCCc1ccc(NC(=S)N2CCCC2)cc1	·	11.2
COc1ccc(CN2CCN(Cc3ccc4cc(F)ccc4n3)CC2CCO)c(C)c1C (stereo not drawn)	·	50.7*
CC(=O)NC12CC3CC(C)(C1)CC(NC(C)=O)(C3)C2	1.0	-5.0
CC(C)CNS(=O)(=O)c1ccc(CCC(=O)NCc2ccco2)cc1	-7.5	-13.6
COc1ccc(NC(=O)CCCn2nc(C)c3c(C)n(-c4ccccc4)nc3c2=O)cc1	·	-6.0
CN(C)c1ccc(C(c2nnnn2C(C)(C)C)N2CCN(C(=O)c3ccco3)CC2)cc1 (stereo not drawn)	-8.8	35.9
Cc1cc(C)c(C)c(OCCNCc2ccccc2)c1	·	52.0*
O=C(Cn1nc(-c2ccc(Cl)cc2)ccc1=O)NCC1COCCO1 (stereo not drawn)	·	52.0*
COc1cc(/C=C/c2nc3ccccc3c(=O)[nH]2)cc(Cl)c1O	·	57.5*
Cc1cc(Cl)ccc1OCC(=O)Nc1ccccc1N1CCOCC1	15.6	-23.9
SMILES	Mtb RmlCD inh	VHR inh abs
O=C(CSc1nnc(CNC(=O)c2ccco2)o1)Nc1ccccc1F	·	5.5
Cc1oc(-c2ccccc2F)nc1CS(=O)(=O)CC(=O)N1CCN(c2ccccc2)CC1	3.8	33.5
CCCn1c(SCC(=O)NCCc2ccccc2)nnc1C(C)C	-9.3	25.0
c1coc(-c2nc(-c3ccco3)c(-c3ccco3)nc2-c2ccco2)c1	46.6	50.6*
CCOC(=O)Cc1csc(NC(=O)CSc2nc(N)c3c(C)c(C)sc3n2)n1	·	50.3*
O=C(Nc1ccc(Br)cn1)c1ccc(Cl)s1	·	52.0*
CCN1CCCC1CNC(=O)c1cn(CC)c2ccc(S(=O)(=O)N3CCCCCC3)cc2c1=O (stereo not drawn)	15.4	-7.3
COc1ccc(CCNC(=O)c2c(O)c3ccccc3[nH]c2=O)cc1	·	58.2*
CC(=O)c1cccc(OCc2cc(C(=O)N(C)C(C)c3ccccn3)no2)c1 (stereo not drawn)	·	17.5
CC(=O)c1cccc(OCc2cc(C(=O)N(C)Cc3cnccn3)no2)c1	·	50.2*
CCc1nc2sc3c(c2c(=O)n1N)CC(C)(C)OC3	·	1.7
CCOC(=O)N1CCC(NC(=O)c2ccc3nc4ccccc4c(=O)n3c2)CC1	·	37.6
Cc1ccccc1N(C(=O)Cc1ccsc1)C(C(=O)NC1CCCCC1)c1ccc(F)cc1 (stereo not drawn)	0.9	56.3*
COc1ccccc1OCc1nc2ccccc2n1C	·	14.8
COc1ccc(/C=N/NC(=O)c2sc3nc(C)cc(C)c3c2N)cc1	-2.0	-20.1
CCNS(=O)(=O)c1ccc(CCC(=O)NC2CCCC2)cc1	26.4	-7.9
O=C(CN1C(=O)S/C(=C\c2ccccc2Cl)C1=O)NCCCn1ccnc1	·	-3.6
CC(Oc1ccc(Cl)cc1)C(=O)N/N=C/c1ccsc1 (stereo not drawn)	·	-0.9
c1ccc(Sc2ncccn2)nc1	-5.9	26.9
COC(=O)c1sccc1NC(=O)c1ccc(C(C)C)cc1	·	21.0
Cc1ccc(S(=O)(=O)c2nc(S(C)(=O)=O)sc2N2CCN(C)CC2)cc1	·	55.5*

High-throughput results: PubChem BioAssay, several laboratories
